Vif imaging – inhibitors of HIV Vif; HEK293T cells, Vif self-association by quenched fluorescence, imaging, 24 h; 340,000 compounds, 0.35% hits; AID 602346; inhibition, % at 7.49 µM; in the data active = inhibition above about 50%, passing the limit was not always enough
FGF22 binding – binders of recombinant human FGF22 by thermal shift; SYPRO orange fluorescence; percent of sucrose octasulfate shift, DMSO zero; 340,000 compounds, 1.5% hits; AID 651658; Q9HCT0; activity (Tm shift, normalised), % at 9.99 µM;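 active = mean Tm shift, scaled 0 neutral to 100 positive control, at about 1.3% or above, every replicate too, limit read from the data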
Target sequence (Q9HCT0 whole entry, looked up): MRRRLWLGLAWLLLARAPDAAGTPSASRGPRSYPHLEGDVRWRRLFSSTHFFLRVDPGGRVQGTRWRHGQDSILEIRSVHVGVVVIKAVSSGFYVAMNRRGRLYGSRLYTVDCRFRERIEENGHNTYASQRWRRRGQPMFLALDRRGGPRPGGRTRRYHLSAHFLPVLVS
CFTR F508del cor – correctors of CFTR F508del function in bronchial epithelial cells; CFBE cells, YFP halide quenching; stimulated with forskolin plus potentiator P3; % fluorescence drop versus neutral controls; activity (quench increase), % at 7.58 µM; 350,000 compounds, 0.36% hits;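 active = mean added fluorescence quench of at least 8% versus neutral control, with both replicates also reaching 8%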;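 also: cells transiently co-express mutant CFTR-F508del with the halide-sensitive YFP; corrector assay measuring rescue of mutant channel to the surface after 24 h compound exposure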
Starred values were filed as active, the others as inactive. Most compounds without a hit are left out; they make up all but 1.7% or so of the library.

What do the screens show for `O=C(Nc1cccc(F)c1)N[C@H]1CC[C@@H](CCNS(=O)(=O)c2cccc(Cl)c2)O[C@@H]1CO`?
FGF22 binding: 0; CFTR F508del cor: 0

Results for Cc1ccc2c(C)c(C(=O)NCc3ccc(S(N)(=O)=O)cc3)oc2c1C ?
Vif imaging: 1; FGF22 binding: 43*; CFTR F508del cor: 2

How did CC(=O)N1[C@@H]2Cn3c(ccc(-c4ccccc4F)c3=O)[C@H]1[C@@H](C(=O)NC1CCC1)[C@@H]2CO do in these assays?
FGF22 binding: 0; CFTR F508del cor: 0

What do the screens show for `O=C(N/N=C/c1ccc([N+](=O)[O-])cc1)c1cc2ccccc2o1`?
Vif imaging: -1; FGF22 binding: 0; CFTR F508del cor: -1

What do the screens show for `Cc1noc(C)c1NC(=O)Nc1ccc2c(c1)C(=O)N([C@@H](C)CO)C[C@H](C)[C@H](CN(C)S(=O)(=O)c1ccccc1)OCCCC[C@@H](C)O2`?
CFTR F508del cor: -1

How did NC(=O)CCC(=O)N1CCCC(C(=O)c2ccc3c4c(cccc24)CC3)C1 (configuration not stated) do in these assays?
Vif imaging: 2; FGF22 binding: 43*; CFTR F508del cor: -2

Results for O=C(Nc1ccccc1F)N[C@H]1CC[C@H](CCNC(=O)C2CCCCC2)O[C@H]1CO ?
FGF22 binding: -1; CFTR F508del cor: -1

How did C[C@@H]1CCCCO[C@@H](CN(C)C(=O)c2ccccc2)[C@@H](C)CN([C@@H](C)CO)C(=O)c2cc(NS(=O)(=O)c3ccc(Cl)cc3)ccc2O1 do in these assays?
FGF22 binding: 0; CFTR F508del cor: 2

What do the screens show for `CN(C)CCCN1c2ccccc2Sc2ccccc21`?
Vif imaging: -4; FGF22 binding: 0; CFTR F508del cor: 11*

How did CO[C@@H]1CN(C)C(=O)c2ccc(NC(=O)C3CC3)cc2OC[C@@H](C)N(C)C[C@H]1C do in these assays?
FGF22 binding: 0; CFTR F508del cor: -5

How did CNC(=O)c1ccsc1NC(=O)CCS(=O)(=O)c1ccc(C)cc1 do in these assays?
Vif imaging: 7; FGF22 binding: 0; CFTR F508del cor: -1

Results for Cn1nc(C(=O)N2CCOCC2)c([N+](=O)[O-])c1C(=O)N1CCOCC1 ?
Vif imaging: 11; FGF22 binding: 44*; CFTR F508del cor: 5

What do the screens show for `O=C(C[C@H]1CC[C@@H]2[C@H](COC[C@@H](O)CN2Cc2cc(F)ccc2F)O1)NCc1ccccc1`?
FGF22 binding: 0; CFTR F508del cor: -2

How did COc1ccc(CC(=O)NC(c2ccccc2)c2ccc(C)cc2)c(OC)c1 (configuration not stated) do in these assays?
Vif imaging: -9; FGF22 binding: 42; CFTR F508del cor: 8.0*

How did C[C@H](CO)N1C[C@H](C)[C@@H](CN(C)C(=O)Nc2ccc(F)cc2)Oc2ccc(NC(=O)CCN3CCOCC3)cc2C1=O do in these assays?
FGF22 binding: 0; CFTR F508del cor: 2

What do the screens show for `CN(C)C(=O)c1cc(C(=O)c2ccccc2Cl)c[nH]1`?
Vif imaging: -12; FGF22 binding: 43*; CFTR F508del cor: -2

Results for O=C(C[C@@H]1CC[C@H]2[C@@H](COC[C@H](O)CN2Cc2ccccc2)O1)NCc1ccccc1Cl ?
FGF22 binding: 0; CFTR F508del cor: -2

What do the screens show for `CCOC(=O)c1c(NC(=O)Cn2ccsc2=N)sc(C)c1C`?
Vif imaging: -16; FGF22 binding: 43*; CFTR F508del cor: 0

How did COc1ccc2c3c([nH]c2c1)[C@@H](CO)NCC31CN(Cc2ccccc2F)C1 do in these assays?
FGF22 binding: 0; CFTR F508del cor: 0

How did CC(=O)N1CCN(C(=O)c2cc(C)nc3ccccc23)CC1 do in these assays?
Vif imaging: 7; FGF22 binding: 42; CFTR F508del cor: -3

Results for CO/N=C/C(=N\Nc1ccc(OC)cc1)C(=O)c1ccc(F)cc1 ?
Vif imaging: 12; FGF22 binding: 1; CFTR F508del cor: -1

Results for CCC(=O)N(C)C[C@H]1Oc2cc(C#CC(C)C)ccc2S(=O)(=O)N([C@@H](C)CO)C[C@@H]1C ?
FGF22 binding: 0; CFTR F508del cor: -3

How did Cc1cc2cc(CN(CC3CCCO3)C(=S)Nc3ccccc3)c(=O)[nH]c2cc1C (configuration not stated) do in these assays?
Vif imaging: -15; FGF22 binding: 0; CFTR F508del cor: 7

Results for CCOc1ccc(NC(=O)CNC(=O)c2nn(-c3ccc(OC)c(OC)c3)c(=O)c3ccccc23)cc1 ?
Vif imaging: -10; FGF22 binding: 0; CFTR F508del cor: 3

How did COc1ccc2cc(CN(CC3CCCO3)C(=S)Nc3ccccc3)c(=O)[nH]c2c1 (configuration not stated) do in these assays?
Vif imaging: -5; FGF22 binding: 0; CFTR F508del cor: 10*

What do the screens show for `OC[C@@H]1[C@H](c2ccc(-c3ccccc3)cc2)[C@@H]2CN(Cc3ccccn3)CCCCN12`?
FGF22 binding: 0; CFTR F508del cor: 3

How did CCOC(=O)Nc1cc2c(c(N)n1)N=C(c1ccccc1)CN2 do in these assays?
Vif imaging: 8; FGF22 binding: 0; CFTR F508del cor: 12*

How did CC(=O)Nc1ccc(Nc2cc(N3CCOCC3)c3nonc3c2[N+](=O)[O-])cc1 do in these assays?
Vif imaging: 2; CFTR F508del cor: 0

What do the screens show for `O=C(CN1C(=O)C2C3C=CC(C4CC34)C2C1=O)Nc1cnc2ccccc2c1` (configuration not stated)?
Vif imaging: 2; FGF22 binding: 44*; CFTR F508del cor: -1

Results for CCCN(C)C[C@@H]1OCCCC[C@H](C)Oc2ccc(NS(C)(=O)=O)cc2C(=O)N([C@@H](C)CO)C[C@H]1C ?
FGF22 binding: 0; CFTR F508del cor: 1

How did C[C@@H]1CN([C@@H](C)CO)S(=O)(=O)c2ccc(C#CC3CCCCC3)cc2O[C@@H]1CN(C)C(=O)Cc1ccncc1 do in these assays?
FGF22 binding: 0; CFTR F508del cor: 1

Results for O=C(C[C@H]1CC[C@H](NC(=O)Cc2ccccn2)[C@@H](CO)O1)NCCCN1CCOCC1 ?
FGF22 binding: 0; CFTR F508del cor: 1

What do the screens show for `C[C@@H]1CN([C@H](C)CO)C(=O)Cc2cc(NC(=O)CCC(F)(F)F)ccc2O[C@@H]1CN(C)C(=O)Nc1ccc2c(c1)OCO2`?
FGF22 binding: 0; CFTR F508del cor: 2

Results for CCNC(=O)C[C@@H]1CC[C@H]2[C@H](COc3ccc(NC(=O)Nc4cccc(OC)c4)cc3C(=O)N2C)O1 ?
FGF22 binding: 0; CFTR F508del cor: -1

Results for C[C@@H]1CN([C@@H](C)CO)C(=O)Cc2cc(NS(C)(=O)=O)ccc2O[C@H]1CN(C)S(=O)(=O)c1ccccc1 ?
FGF22 binding: 0; CFTR F508del cor: -3

Results for CO[C@@H]1CN(C)C(=O)c2cc(NS(=O)(=O)CC(F)(F)F)ccc2OC[C@H](C)N(C(=O)NC(C)C)C[C@H]1C ?
FGF22 binding: 0; CFTR F508del cor: 1

Results for CC(C)C[C@H]1CNC(=S)N1CC1CCCN1C[C@H](Cc1ccccc1)N1C[C@H](Cc2ccc(O)cc2)N(CC2CCCCCC2)C1=S (some centres not stated) ?
FGF22 binding: 1; CFTR F508del cor: 0
